Screening data: PubChem, National Center for Advancing Translational Sciences (NCATS)
FMDV antiviral – foot and mouth disease virus antiviral activity. hit rate 1.2% among 410,000. Potency, µM (titrated, usually from 57.9 µM), for the others: at the highest dose activity change, negative = inhibition, hits mostly inhibitors. FMDV antiviral cell-based qHTS; calls by dose curve; tested in HEK293T cells; also: read-out not given here; potency is read from the fitted curve at half-maximal effect; % is scaled to controls: 0 for no effect and ±100 for the full control effect; nearly all actives have a fitted effect of over 45% in size
HCV inh – blocks hepatitis C virus. Huh7.5.1 HCVcc-Cre infection, luciferase reporter, 44 h. Potency, µM (titrated, usually from 41.8 µM), inactives show at the top dose activity change, negative = inhibition, hits mostly inhibitors. hit rate 3.4% among 340,000. AID 651820; active = well fitted inhibition curve with a large enough effect; inconclusive = small, poorly fitted or top-dose-only effect, or another doubt; inactive = no such curve, though single readings can be large or run the other way; also: potency is read from the fitted curve at half-maximal effect; % is scaled to controls: 0 for no effect and ±100 for the full control effect
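Infectious HCV cell culture screen: compound-treated cells (1,000/well, pre-plated 4 h) are infected with HCVcc-Cre at roughly 0.5 moi and grown 44 h. Infection is quantified by luciferase signal after 15 min substrate incubation at room temperature.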
Shiga inhibitor – Shiga toxin inhibition; Vero cells, Shiga toxin protein synthesis inhibition reporter; inhibition, % at 38.7 µM; hit rate 9.2% among 290,000; AID 2315; in the data active = inhibition mostly above about 28%, no sharp cut-off; inactive = mostly below about 43%; also: 0% is about no effect
Marburg entry inh – Marburg virus entry inhibition | Marburg virus pseudotyped entry inhibition, cell reporter | Potency, µM (titrated, usually from 37.8 µM), for the others: at the highest dose activity change, negative = inhibition, hits mostly inhibitors | hit rate 1.8% among 300,000; calls by dose curve; tested in HEK293 cells; also: potency is read from the fitted curve at half-maximal effect; % is scaled to controls: 0 for no effect and ±100 for the full control effect
Lassa entry inh – inhibitors of Lassa virus binding or cell entry. Lassa virus pseudotype entry inhibition, cell reporter. Potency, µM (titrated, usually from 37.9 µM), for inactives: top-dose activity change, negative = inhibition, actives largely listed as inhibitors. hit rate 1.2% among 300,000. AID 540256; calls by dose curve; tested in HEK293 cells; also: potency is read from the fitted curve at half-maximal effect; % is scaled to controls: 0 for no effect and ±100 for the full control effect; nearly all actives have a fitted effect of over 50% in size
Cycloheximide cs – counter-screen hit for Shiga toxin inhibitors, cycloheximide | cell reporter, cycloheximide protein synthesis inhibition counterscreen | max response, % | hit rate 12% among 300,000 | AID 2314; in the data active = max response mostly above about 13%, no sharp cut-off; inactive = mostly below about 14%; also: read at 38.3 µM for the half of the compounds with a filed dose; 0% is about no effect
Starred values were filed as active, the others as inactive; ? = inconclusive; / = not tested or not shown; + = active, no number; [ ] = dose if it differs, or a comment. In the library only some 13% were active in any assay of this set; here they are far more common.

SMILES	FMDV antiviral	HCV inh	Shiga inhibitor	Marburg entry inh	Lassa entry inh	Cycloheximide cs
COc1cccc(NC(=O)CSc2nc3c(sc4ccccc43)c(=O)n2CCCN2CCCC2)c1	-16%	?	39*	/	/	16*
O=C1OC(C(=O)Nc2ccc(Cl)c(C(F)(F)F)c2)Cc2ccccc21 (centres undefined)	-3%	/	/	21%[46.1 µM]	?	/
Cc1ccnc(SCc2cc(=O)c(OC(=O)c3cccs3)co2)n1	12%	0%	18	?	0%[46.1 µM]	-1
COc1ccccc1C/C(N)=N/OC(=O)COc1cccc(C)c1	-7%	8%	13	-5%	-1%	-3
CN(C)c1ccc(C(=O)OCC(=O)N2CCOCC2)cc1	0%	6%	39	-1%[46.1 µM]	-2%	23*
O=S(=O)(Nc1nc2ccccc2nc1N1CCc2ccccc2C1)c1ccc(Br)cc1	3%	5%	33*	?	?	44*
COc1ccc2[nH]c(C)c(CCN(Cc3cccs3)C(=S)Nc3cccc(F)c3)c2c1	-4%	?	28	-1%	/	18
O=C(COc1ccccc1Cl)Nc1ccc2c(c1)OCCO2	-27%	?	87*	?	-13%	45*
CC(=O)Nc1ccc(OCC[n+]2cccc(C(N)=O)c2)cc1	-1%	-5%	-17	-6%[46.1 µM]	5%[46.1 µM]	-1
CCOC(=O)C1(C)CCN1C(=O)c1ccc2c(c1)CCO2 (centres undefined)	0%	/	/	/	/	/
COCC(=O)N1CCC2(CC1)CN(C(=O)Nc1cccc(F)c1)C2	6%	/	/	/	/	/
O=c1ccnc(NCCc2ccccc2)[nH]1	-7%	5%	48	17%	5%	29*
CN(CCc1nc2ccccc2[nH]1)Cc1nc(CC2CC2)no1	-25%	17%	20	/	/	-4
Cc1cc(C)cc(C(=O)O/N=C(\N)c2ccc(Br)cc2)c1	21%	-22%	16	-26%	?	12
COc1cc(C(=O)NCc2nnc(SCC(=O)N3CCCCCC3)o2)cc(OC)c1OC	6%	-6%	-14	?	32%[46.1 µM]	1
S=C(Nc1ccc2nsnc2c1)NC1CCCCC1	58%	-3%	88*	?	-1%	59*
COc1ccccc1Oc1ccc2c(c1)C(=O)N(CC1CCCO1)C2=O (centres undefined)	-11%	-13%	46*	14%	?	37*
Cc1cc(Cl)c(S(=O)(=O)N2CCN(c3ccc(F)cc3)CC2)cc1OCC(=O)NC1CCCCC1	?	0.79µM*	-12	10µM*	?	-3
CN(CCc1ccccn1)C(=O)Nc1ccc(F)cc1	-23%	3%	3	5%	27%	-5
CC(=O)c1cc2c(cc1NS(=O)(=O)c1ccccc1F)OCO2	18%	-10%	-7	/	/	-4
CSc1ccc(CNC(=O)c2cc3cc(S(=O)(=O)N4CCCCC4)ccc3n2C)cc1	-31%	/	/	/	-10%[46.1 µM]	/
O=C(Nc1ccc(Cl)cc1)c1cccc(N2C(=O)C3C4CCC(C4)C3C2=O)c1 (centres undefined)	32µM*	?	52*	?	?	23*
Cc1sc(NC(=O)c2ccc(=O)n(C)n2)nc1-c1ccccc1	31%	2%	42	15%[46.1 µM]	?	32*
COc1ccccc1OCCNC(=O)c1c(-c2ccccc2Cl)noc1C	-12%	-1%	-30	-30%	-5%	2
Cc1cc(N)n2ncc(-c3ccc(Cl)cc3)c2n1	47%	?	49*	?	11%	22*
SMILES	FMDV antiviral	HCV inh	Shiga inhibitor	Marburg entry inh	Lassa entry inh	Cycloheximide cs
COc1ccc(CNC(=O)c2ccc3c(c2)N(C)C(=O)CS3=O)cc1 (centres undefined)	-17%	-15%	-5	/	/	-4
COc1cccc(N2CCN(C(=O)CCCCCNc3nc(=S)[nH]c4ccccc34)CC2)c1	25µM*	11µM*	-16	?	-18%	-5
Cc1nc2ccc(NC(=O)COc3ccccc3)cc2s1	6%	0%	33	?	11%	23*
Cc1cc(C(=O)NN=C(Cc2ccccc2)Cc2ccccc2)c(C)o1	-5%	-3%	84*	15%	1%	29*
COc1ccc(CNC(=O)C2CCN(C(=O)c3csc(Nc4ccc(C)cc4)n3)CC2)cc1	25µM*	11µM*	16	?	/	9
COCCN1C(=O)c2ccc(C(=O)NCc3ccco3)cc2C1=O	-14%	21%	-12	/	/	1
COc1cc(/C=N/NC(N)=O)ccc1OC(=O)c1ccco1	0%	-3%	-15	?	-12%[46.1 µM]	0
COC(=O)C1(Cc2cc(-c3ccccc3)no2)CCN(C(=O)OC(C)(C)C)CC1	5%	-23%	40*	/	/	27*
Cc1ccc(S(=O)(=O)N2CCCCC2)cc1NC(=O)CNc1ccc(C(F)(F)F)cc1	-4%	?	/	?	?	/
Clc1ccccc1Cc1noc(CN2CCN(c3cnccn3)CC2)n1	-25%	26%	34	?	3%	13*
Cc1cccc(NC(=O)c2ccc(-n3cccn3)c([N+](=O)[O-])c2)c1	-13%	?	49	16%	19%	32*
COc1ccc(CC(=O)Nc2ccc(-c3noc(-c4cccc(OC)c4)n3)cc2)cc1	-2%	0%	-2	3%	?	1
c1c2c(cc3sc(N4CCOCC4)nc13)OCCO2	-86%	6%	48	?	5.2µM*	14*
COc1ccc(-c2nc(-c3ccncc3)no2)c(OC)c1	9%	-11%	110*	/	/	61*
CCOC(=O)c1cc(S(=O)(=O)N2CCN(c3ccccc3OC)CC2)cn1C	-4%	-15%	-5	-3%[46.1 µM]	-1%[46.1 µM]	18
O=C1c2ccccc2-c2ccc(C(=O)N3CCOCC3)cc21	19%	11%	13	2%	2%	22*
O=C(Nc1nc2ccsc2c(=O)s1)C1CCC1	88%	16%	55*	-6%	?	41*
CC(C)C(=O)Nc1nc2ccc(S(C)(=O)=O)cc2s1	27%	-26%	28	5%[46.1 µM]	?	27
O=C(CCSc1nccn1Cc1ccccc1)N1CCOCC1	55%	10%	+	8%	3%	19*
CCc1ccc(CN(C)C(=O)c2ccc3c(=O)n4c(nc3c2)CCC4)cc1	-2%	10%	-1	-9%	-6%	-2
C/C(=N\NC(=O)c1ccccn1)C12CC3CC(CC(C3)C1)C2	/	3%	54*	6%	5%	31*
Cc1cccc(NCc2nnc(-c3ccccc3)o2)c1C	-10%	?	38	?	?	18
Cc1cc(=O)oc2c3c(cc(OCC(=O)NCc4ccccc4)c12)OC(C)(C)CC3	-28%	5.6µM*	-4	/	/	-3
O=S(=O)(c1ccccc1)c1cnn(-c2ccccc2)c1-c1ccc(F)cc1	?	?	-7	?	-14%	-3
Cc1csc2nc(O)c(C(=O)NCc3ccc4c(c3)OCO4)c(=O)n12	-20%	?	/	2%[46.1 µM]	17%	/
O=C1CC(C(=O)N2CCCc3ccccc32)CN1c1ccc(Cl)cc1 (centres undefined)	-29%	14%	64	-20%[46.1 µM]	-2%[46.1 µM]	39*
